Here are results for six compounds from PubChem BioAssay AID1508601 (ICCB-Longwood Screening Facility, Harvard Medical School, 2020).

Structures are written as SMILES. About 85 (1%) of roughly 5,700 compounds were called active. No stated cut-off is given here; in the data, active means p53-positive nuclei above about 36% (passing the limit was not always enough); inactive means the rest. Many of the other results were omitted from the sample, so actives are more common in it than they were.

The nature of experiment [1]: nuclear p53 accumulation, HPV+ cells – imaging, p53-positive nuclei imaging, 24 h, 48 h (AID 1508601). Conditions: 24/48 h.
For experiment [2], the target named is Cellular tumor antigen p53 (Homo sapiens) (UniProt P04637). The experiment is described as above. The settings on record: 24/48 h, stronger effect = higher value.
Setting [3] is: measured here: cell number at 24 h, Library stock concentration: 10 mM.
[4] abbreviates: measured here: cell number at 48 h, Library stock concentration: 10 mM.
Where [5] appears, read: Library stock concentration: 10 mM.
[6] abbreviates: measured here: p53 positive nuclei at 24 h, Library stock concentration: 10 mM.
[7] abbreviates: measured here: cell number at 24 h, concentration not given here.
Where [8] appears, read: measured here: cell number at 48 h, concentration not given here.
The mark [9] stands for this setting: measured here: p53 positive nuclei at 24 h, concentration not given here.
Where [10] appears, read: measured here: cell number at 24 h, Library stock concentration: 46 uM.
Where [11] appears, read: measured here: cell number at 24 h, Library stock concentration: 278 uM.
[12] abbreviates: measured here: cell number at 24 h, Library stock concentration: 1.67 mM.
The mark [13] stands for this setting: measured here: cell number at 48 h, Library stock concentration: 46 uM.
Setting [14] is: measured here: cell number at 48 h, Library stock concentration: 278 uM.
Setting [15] is: measured here: cell number at 48 h, Library stock concentration: 1.67 mM.
[16] abbreviates: Library stock concentration: 46 uM.
Where [17] appears, read: Library stock concentration: 278 uM.
[18] abbreviates: Library stock concentration: 1.67 mM.
The mark [19] stands for this setting: measured here: p53 positive nuclei at 24 h, Library stock concentration: 46 uM.
Setting [20] is: measured here: p53 positive nuclei at 24 h, Library stock concentration: 278 uM.
Setting [21] is: measured here: p53 positive nuclei at 24 h, Library stock concentration: 1.67 mM.

Sequence of Cellular tumor antigen p53 (Homo sapiens) (P04637 whole entry, looked up): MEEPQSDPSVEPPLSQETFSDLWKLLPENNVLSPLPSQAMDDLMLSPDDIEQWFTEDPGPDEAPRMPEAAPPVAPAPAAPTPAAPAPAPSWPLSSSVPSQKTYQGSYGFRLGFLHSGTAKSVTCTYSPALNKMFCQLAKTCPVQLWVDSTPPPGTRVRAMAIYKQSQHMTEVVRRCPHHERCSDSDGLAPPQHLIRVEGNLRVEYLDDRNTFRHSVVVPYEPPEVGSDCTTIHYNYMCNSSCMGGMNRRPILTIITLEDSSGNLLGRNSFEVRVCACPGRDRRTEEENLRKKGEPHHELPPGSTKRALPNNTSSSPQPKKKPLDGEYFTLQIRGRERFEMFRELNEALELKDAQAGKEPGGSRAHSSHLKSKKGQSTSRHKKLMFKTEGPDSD

For `CCn1cnc2c(Nc3cccc(Cl)c3)nc(NC3CCCCC3N)nc21` (stereo unspecified), the nuclei count, normalised was 108% in experiment [1] (measured here: cell number at 24 h, Library stock concentration: 80 uM); 103% in experiment [1] (measured here: cell number at 24 h, Library stock concentration: 400 uM); 91.4% in experiment [1] (measured here: cell number at 24 h, Library stock concentration: 2 mM); 32.2% in experiment [1] (setting [3]); 110% in experiment [1] (measured here: cell number at 48 h, Library stock concentration: 80 uM); 104% in experiment [1] (measured here: cell number at 48 h, Library stock concentration: 400 uM). Further, the nuclei count, normalised in experiment [1] (measured here: cell number at 48 h, Library stock concentration: 2 mM) is 98.2%; in experiment [1] (setting [4]) it was 21.9%. The p53-positive nuclei, normalised is -0.102% (inactive) in experiment [2] (Library stock concentration: 80 uM); -0.0205% (inactive) in experiment [2] (Library stock concentration: 400 uM); 0.0322% (inactive) in experiment [2] (Library stock concentration: 2 mM); 61.8% (active) in experiment [2] (setting [5]); 0.0806% in experiment [2] (measured here: p53 positive nuclei at 24 h, Library stock concentration: 80 uM); 0.000598% in experiment [2] (measured here: p53 positive nuclei at 24 h, Library stock concentration: 400 uM). Also, the p53-positive nuclei, normalised was determined as 0.126% in experiment [2] (measured here: p53 positive nuclei at 24 h, Library stock concentration: 2 mM) and 48.5% in experiment [2] (setting [6]).
Regarding `CCCCCCCCCCCCCCCCOC[C@H](COP(=O)([O-])OCC[N+](C)(C)C)OC(C)=O`, the nuclei count, normalised in experiment [1] (setting [7]) and in experiment [1] (setting [8]) was 107% in each case. Also, the p53-positive nuclei, normalised is -0.0025% (inactive) in experiment [2] (concentration not given here) and -0.0227% in experiment [2] (setting [9]).
`CCCCC/C=C\C/C=C\C/C=C\C/C=C\CCCC(=O)NC(CO)CO`: the results for the nuclei count, normalised in experiment [1] (setting [7]) and in experiment [1] (setting [8]) were 103% and 109%, respectively. In addition, the p53-positive nuclei, normalised in experiment [2] (concentration not given here) was 0.067% (inactive); in experiment [2] (setting [9]), -0.135%.
With `CC1CN(Cc2ccc(F)cc2)CCN1C(=O)COc1ccc(Cl)cc1NC(N)=O` (stereo unspecified), the nuclei count, normalised in experiment [1] (setting [10]) came out at 113%; in experiment [1] (setting [11]), 111%; in experiment [1] (setting [12]), 113%; in experiment [1] (setting [3]) it was 116%; in experiment [1] (setting [13]) it was 112%; in experiment [1] (setting [14]) it was 110%. Also, the nuclei count, normalised in experiment [1] (setting [15]) and in experiment [1] (setting [4]) was 112% each time. The p53-positive nuclei, normalised is -0.174% (inactive) in experiment [2] (setting [16]); -0.135% (inactive) in experiment [2] (setting [17]); -0.0557% (inactive) in experiment [2] (setting [18]); -0.323% (inactive) in experiment [2] (setting [5]); 0.0345% in experiment [2] (setting [19]); -0.0826% in experiment [2] (setting [20]). For the same compound, the p53-positive nuclei, normalised in experiment [2] (setting [21]) was -0.151%; in experiment [2] (setting [6]), 0.0332%.
Turning to `COc1ccc2c3c([nH]c2c1)C(CC(C)C)N1C(=O)C(CCC(=O)OC(C)(C)C)NC(=O)C1C3` (stereo unspecified), the nuclei count, normalised worked out at 116% in experiment [1] (setting [10]); 114% in experiment [1] (setting [11]); 116% in experiment [1] (setting [12]); 118% in experiment [1] (setting [3]); 111% in experiment [1] (setting [13]); 106% in experiment [1] (setting [14]). The figures for the nuclei count, normalised in experiment [1] (setting [15]) and in experiment [1] (setting [4]) were 106% and 108%, respectively. Besides, the p53-positive nuclei, normalised in experiment [2] (setting [16]) is -0.285% (inactive); in experiment [2] (setting [17]), -0.0842% (inactive); in experiment [2] (setting [18]), -0.358% (inactive); in experiment [2] (setting [5]), -0.016% (inactive); in experiment [2] (setting [19]), -0.0846%; in experiment [2] (setting [20]), 0.0359%. Besides, the p53-positive nuclei, normalised is -0.151% in experiment [2] (setting [21]) and 0.0251% in experiment [2] (setting [6]).
Take `NOCCC(N)C(=O)O` (stereo unspecified): the nuclei count, normalised in experiment [1] (measured here: cell number at 24 h, Library stock concentration: 500 nM) came out at 99.2%; in experiment [1] (measured here: cell number at 24 h, Library stock concentration: 1.5 uM), 103%; in experiment [1] (measured here: cell number at 24 h, Library stock concentration: 4.6 uM), 103%; in experiment [1] (measured here: cell number at 24 h, Library stock concentration: 13.7 uM), 107%; in experiment [1] (measured here: cell number at 24 h, Library stock concentration: 41 uM) it was 111%; in experiment [1] (measured here: cell number at 24 h, Library stock concentration: 123 uM), 113%. Besides, the nuclei count, normalised came to 115% in experiment [1] (measured here: cell number at 24 h, Library stock concentration: 370 uM); 106% in experiment [1] (measured here: cell number at 24 h, Library stock concentration: 1.111 mM); 110% in experiment [1] (measured here: cell number at 24 h, Library stock concentration: 3.333 mM); 97.4% in experiment [1] (setting [3]); 98.5% in experiment [1] (measured here: cell number at 48 h, Library stock concentration: 500 nM); 106% in experiment [1] (measured here: cell number at 48 h, Library stock concentration: 1.5 uM). The nuclei count, normalised is 104% in experiment [1] (measured here: cell number at 48 h, Library stock concentration: 4.6 uM); 112% in experiment [1] (measured here: cell number at 48 h, Library stock concentration: 13.7 uM); 113% in experiment [1] (measured here: cell number at 48 h, Library stock concentration: 41 uM); 115% in experiment [1] (measured here: cell number at 48 h, Library stock concentration: 123 uM); 114% in experiment [1] (measured here: cell number at 48 h, Library stock concentration: 370 uM); 108% in experiment [1] (measured here: cell number at 48 h, Library stock concentration: 1.111 mM). Also, the nuclei count, normalised was 112% in experiment [1] (measured here: cell number at 48 h, Library stock concentration: 3.333 mM) and 102% in experiment [1] (setting [4]). Further, the p53-positive nuclei, normalised was -0.0211% (inactive) in experiment [2] (Library stock concentration: 500 nM); -0.092% (inactive) in experiment [2] (Library stock concentration: 1.5 uM); -0.0486% (inactive) in experiment [2] (Library stock concentration: 4.6 uM); -0.0639% (inactive) in experiment [2] (Library stock concentration: 13.7 uM); 0.121% (inactive) in experiment [2] (Library stock concentration: 41 uM); -0.0786% (inactive) in experiment [2] (Library stock concentration: 123 uM). For the same compound, the p53-positive nuclei, normalised was -0.0673% (inactive) in experiment [2] (Library stock concentration: 370 uM); -0.0556% (inactive) in experiment [2] (Library stock concentration: 1.111 mM); -0.0652% (inactive) in experiment [2] (Library stock concentration: 3.333 mM); -0.0323% (inactive) in experiment [2] (setting [5]); 0.111% in experiment [2] (measured here: p53 positive nuclei at 24 h, Library stock concentration: 500 nM); -0.132% in experiment [2] (measured here: p53 positive nuclei at 24 h, Library stock concentration: 1.5 uM). For the same compound, the p53-positive nuclei, normalised is -0.00649% in experiment [2] (measured here: p53 positive nuclei at 24 h, Library stock concentration: 4.6 uM); -0.187% in experiment [2] (measured here: p53 positive nuclei at 24 h, Library stock concentration: 13.7 uM); 0.0689% in experiment [2] (measured here: p53 positive nuclei at 24 h, Library stock concentration: 41 uM); -0.0424% in experiment [2] (measured here: p53 positive nuclei at 24 h, Library stock concentration: 123 uM); 0.0115% in experiment [2] (measured here: p53 positive nuclei at 24 h, Library stock concentration: 370 uM); 0.0344% in experiment [2] (measured here: p53 positive nuclei at 24 h, Library stock concentration: 1.111 mM). The p53-positive nuclei, normalised is -0.136% in experiment [2] (measured here: p53 positive nuclei at 24 h, Library stock concentration: 3.333 mM) and -0.121% in experiment [2] (setting [6]).
